Measured values reported in PubChem BioAssay (EPA / NIEHS).
Where “and” joins values, the source holds several entries; their conditions need not be identical. Equal entries are not always repeated. The source holds several records for some structures; these can differ, active in one and inactive in another. Calls of active or inactive are those of the source. How the source made its calls: active means hit-call score of the fitted dose curve at least 0.9, where 1 is the maximum; inactive means score below 0.9.

Legend:
[1] = Tanguay_ZF_120hpf_CRAN: Oregon State University Tanguay Lab 120 Hour Post-fertilization zebrafish Assay for Craniofacial Malformation (AID 2284397)
How it was run: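 Scoring of craniofacial malformation as a binary endpoint was done at 120 hpf by brightfield microscopy and was not done in dead embryos. Exposure was static, starting at 6 hpf, in dechorionated wild-type embryos held singly at 28C with 0.64% DMSO final.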

[2] = Tanguay_ZF_120hpf_AXIS: Oregon State University Tanguay Lab 120 Hour Post-fertilization zebrafish Assay for Axial Malformation (AID 2284398)
How it was run: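 Scoring was binary (present or absent) for body-axis defects, judged by brightfield imaging at 120 hpf in surviving larvae. Exposure was static at 28C from 6 hpf in chorion-free 5D wild-type embryos, with 0.64% DMSO vehicle.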

[3] = Tanguay_ZF_120hpf_MORT: Oregon State University Tanguay Lab 120 Hour Post-fertilization zebrafish Assay for Mortality (AID 2284399)
How it was run: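 Mortality, recorded present/absent via brightfield imaging at 24 and 120 hpf, in 5D zebrafish embryos exposed statically from 6 hpf after pronase chorion removal. Exposure at 28C, 0.64% DMSO vehicle, DMSO baseline.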

[4] = Tanguay_ZF_120hpf_EDEM: Oregon State University Tanguay Lab 120 Hour Post-fertilization zebrafish Assay for Edema Malformation (AID 2284400)
Procedure: Tanguay_ZF_120hpf is a whole embryo, multiplexed endpoint assay using zebrafish larvae exposed for 120 hours post fertilization on a 96-well plate.Tanguay_ZF_120hpf_EDEM is one of one assay component(s) measured or calculated from the Tanguay_ZF_120hpf assay. It is designed to make measurements of zebrafish development as detected with brightfield microscopy of developing zebrafish embryos.Data from the assay component Tanguay_ZF_120hpf_EDEM was analyzed into 1 assay endpoints. This assay endpoint, Tanguay_ZF_120hpf_EDEM, was analyzed in the positive analysis fitting direction relative to DMSO as the negative control and baseline of activity. Using a type of morphology reporter, gain-of-signal activity can be used to understand changes in developmentals as they relate to the whole embryo. To generalize the intended target to other relatable targets, this assay endpoint is annotated to the zebrafish development intended target family, where the subfamily is embryonic edema.
Zebrafish husbandry: Tropical 5D wild-type adult zebrafish were housed in at an approximate density of 1000 per 100 gallon tank at the Sinnhuber Aquatic Research Laboratory, Oregon State University, Corvallis, OR. […] At 24 hpf, embryos were assessed for photomotor response using a custom photomotor response analysis tool (PRAT) and for developmental toxicity endpoints (MO24: mortality at 24 hpf, DP: developmental progression, SM: spontaneous movement, and NC: notochord distortion). At 120 hpf, locomotor activity was measured using Viewpoint Zebralab and assessed for 13 endpoints. Zebrafish acquisition and analysis program (ZAAP), a custom program designed to inventory, acquire, and manage zebrafish data, was used to collect developmental endpoints as either present or absent (i.e., binary responses were recorded). If mortality occurred for an embryo (at either 24 or 120 hpf), the non-mortality endpoints were not measured.

[5] = Tanguay_ZF_120hpf_BRN: Oregon State University Tanguay Lab 120 Hour Post-fertilization zebrafish Assay for Brain Region Malformation (AID 2284402)
How it was run: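 Binary brightfield scoring of brain malformation at 120 hpf in 5D wild-type larvae, chorion removed with pronase at 4 hpf. Static exposure began at 6 hpf, 28C, sealed plates, DMSO 0.64% (vol/vol) as vehicle baseline.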

[6] = Tanguay_ZF_120hpf_TCHR: Oregon State University Tanguay Lab 120 Hour Post-fertilization zebrafish Assay for Touch Responsive (AID 2284403)
How it was run: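 Binary touch-response calls are made at 120 hpf in 5D wild-type zebrafish larvae. These larvae were dechorionated with pronase and exposed singly from 6 hpf in sealed, dark plates at 28 °C with 0.64% DMSO final; dead embryos are excluded.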

[7] = Tanguay_ZF_120hpf_ANY: Oregon State University Tanguay Lab 120 Hour Post-fertilization zebrafish Assay for Any Mortality and Malformation (AID 2284404)
How it was run: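 Dechorionated Tropical 5D wild-type embryos, one per well from 6 hpf, static exposure in sealed, dark plates at 28C until 120 hpf, 0.64% DMSO final. Brightfield scoring of mortality and malformations as binary presence/absence, pooling 13 morphology endpoints.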

[8] = CCTE_Padilla_ZF_Score.Craniofacial: CCTE's 144 Hour Post-fertilization zebrafish Assay Score for Craniofacial Malformation, Padilla Lab (AID 2284405)
Procedure: CCTE_Padilla_ZF_Phenotype_Score is a whole embryo, multiplexed assay using zebrafish ova exposed for 144 hours post fertilization on a 96-well plate.CCTE_Padilla_ZF_Score.Craniofacial is one of one assay component(s) measured or calculated from the CCTE_Padilla_ZF_Phenotype_Score assay. It is designed to make measurements of zebrafish development as detected with brightfield microscopy of developing zebrafish embryos.Data from the assay component CCTE_Padilla_ZF_Score.Craniofacial was analyzed into 1 assay endpoints. This assay endpoint, CCTE_Padilla_ZF_Score.Craniofacial, was analyzed in the positive analysis fitting direction relative to DMSO as the negative control and baseline of activity. Using a type of viability reporter, gain-of-signal activity can be used to understand changes in developmentals as they relate to the whole embryo. To generalize the intended target to other relatable targets, this assay endpoint is annotated to the zebrafish development intended target family, where the subfamily is craniofacial morphogenesis.
Zebrafish husbandry: Wild type adult zebrafish (Danio rerio; undefined outbred stock obtained from Aquatic Research Organisms, Hampton, NH, 03842) were housed in an AAALAC-approved animal facility at 28C with a 14:10 h light: dark cycle (lights on at 08:30 h). Adult fish (2-3 females per male; density = 15-20 adults per tank) were kept in one of several 9-liter (L) flow-through colony tanks (Aquaneering Inc., San Diego, CA). All adults in a colony tank were placed in a 2 L (static) breeding tank (Aquatic Habitats, Apopka, FL) one hour prior to light onset. Typically, adults from two to three colony tanks were mated on the same day. Two hours after light onset the adults were returned to the colony tank. All embryos were gathered from each breeder tank, pooled, and placed in a 28C water bath for 2 h, followed by two washes with 0.06% bleach (v/v) in 10% Hanks' Balanced Salt Solution (13.7 mM NaCl 0.54 mM KCl, 25 uM Na2HPO4, 130 uM CaCl2 100 um MgSO4 and 420 um NaHCO3,), hereafter referred to as Hanks' solution, for 5 min in order to remove any residual bacteria or fungi. Immediately following washing, the embryos were examined, and healthy embryos were separated from dead or unfertilized eggs and moved into fresh Hanks'. Chemical exposures: Zebrafish embryos were exposed in 96-well plates. Between 6- and 8-hours post fertilization (hpf), healthy embryos (with chorions) were transferred, one embryo per well, into 96 well (0.5 mL) microtiter plates (Cell Culture-Treated, Flat-Bottom Microplate 96 well [Corning Costar, Kennebunk, ME; Cat 09-761-145]) filled with 200 uL of Hanks' solution. A random number generator was used to assign the order in which the rows of embryos were plated in 96 well plates each week. After plating, the embryos were dosed with 0.8 uL of the chemical dosing solution then immediately sealed with AlumaSeal II (Excel Scientific Inc, Victorville, CA) to prevent volatilization of the chemicals, and then placed in a leakproof secondary container. These containers were placed in an incubator maintained on a 14:10 h light: dark cycle at 26C for rearing. On 5 dpf, live larvae were gently moved out of the plate with test chemicals and into a new 96 well mesh plate (Millipore Corp., Bedford, MA) with just the Hanks' solution. […]

[9] = CCTE_Padilla_ZF_Score.Edema: CCTE's 144 Hour Post-fertilization zebrafish Assay Score for Edema Malformation, Padilla Lab (AID 2284406)
How it was run: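 Edema scored at 6 dpf by two blinded observers under a stereo microscope, in single outbred wild-type larvae exposed from 6-8 hpf in sealed wells (Hanks', 26C, 14:10 h light) and chemical-free after a 5 dpf rinse.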

[10] = CCTE_Padilla_ZF_Score.Spine: CCTE's 144 Hour Post-fertilization zebrafish Assay Score for Spine Malformation, Padilla Lab (AID 2284407)
How it was run: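 Spine malformation scored at 6 dpf by two independent blinded observers under stereomicroscope, after static sealed exposure from 6–8 hpf at 26C in Hanks' solution with rinse on 5 dpf. Positive-direction fit against DMSO control.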

| SMILES | outcome [1] | outcome [2] | outcome [3] | outcome [4] | outcome [5] | outcome [6] | outcome [7] | AC50 [8] | AC50 [9] | outcome [10] | outcome [8] | outcome [9] | AC50 [10] |
| --- | --- | --- | --- | --- | --- | --- | --- | --- | --- | --- | --- | --- | --- |
| OCCC(F)(F)C(F)(F)C(F)(F)C(F)(F)C(F)(F)C(F)(F)F | inactive | inactive | inactive | inactive | inactive | inactive | inactive | 30.1 µM (active) | 16.5 µM (active) | inactive |  |  |  |
| OCCC(F)(F)C(F)(F)C(F)(F)C(F)(F)C(F)(F)C(F)(F)C(F)(F)C(F)(F)F | inactive | inactive | inactive | inactive | inactive | inactive | inactive |  |  | inactive | inactive | inactive |  |
| C=C(C)C(=O)OCCC(F)(F)C(F)(F)C(F)(F)C(F)(F)C(F)(F)C(F)(F)F | inactive | inactive | inactive | inactive | inactive | inactive | inactive |  |  | inactive | inactive | inactive |  |
| NCC(F)(F)C(F)(F)C(F)(F)C(F)(F)C(F)(F)C(F)(F)C(F)(F)F |  |  |  |  |  |  |  |  |  | inactive | inactive | inactive |  |
| FC(F)(I)C(F)(F)C(F)(F)C(F)(F)C(F)(F)C(F)(F)I |  |  |  |  |  |  |  | 34.5 µM (active) and 26.6 µM (active) | 19.1 µM (active) and 5.34 µM (active) | inactive |  |  | 6.93 µM (active) |
